18 molecules from PubChem BioAssay (NCI) can be followed below.

What all share (assay): NCI-60 one-dose screen, 48 h (100 = growth as untreated, 0 = no growth, -100 = all killed)
Common to all, as to conditions: 10 µM

Assay [1] concerns DU-145 prostate.
For assay [2], the system named is K-562 leukemia.
The test system of assay [3] is MALME-3M melanoma.
Assay [4] relates to MDA-MB-231 breast.
Assay [5] has as its system SF-268 CNS.
Assay [6] deals with SF-295 CNS.
Assay [7] concerns SF-539 CNS.
The subject of assay [8] is UACC-257 melanoma.
Assay [9] deals with M14 melanoma.

The panel holds about 83,000 compounds, 20% with a hit somewhere; the sample as a whole holds those more often.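 Values shown are percent growth following 48 h exposure of cells in 96-well plates to a single concentration of compound; below 10 was considered active.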 A number with no mark means an inactive call. Activity calls are given as the source filed them.

With `O=C(/C=C/Nc1ccccc1)c1ccc2c(c1)Nc1ccccc1S2`, the growth in assay [1] is 84.3%; in assay [2] it was 90.6%; in assay [3], 71.5%; in assay [4], 69.2%; in assay [5], 81.2%; in assay [6] it was 78.1%. Moreover, the results for the growth in [7], in assay [8] and in assay [9] were 59.9%, 96.7% and 93.8%, respectively.
For `C=CCn1c(SCC(=O)Nc2ccc(C(=O)/C=C/c3ccccc3)cc2)nnc1-c1c[nH]c2ccccc12`, the growth in assay [1] is 65.8%; in assay [2] it was 14.6%; in assay [3] it was 92.4%; in [4], 69.3%; in assay [5], 53.3%; in assay [6], 35%. The growth in assay [7] was -7.36% (active); in assay [8], 80.3%; in [9], 35.3%.
As for `O=[N+]([O-])c1ccc(-c2nc(-c3ccccc3)c(-c3ccccc3)n2-c2ccc(S(=O)(=O)Nc3ncccn3)cc2)cc1`, the growth was 64.4% in [1]; 47.1% in [2]; 87.2% in [3]; 43.2% in [4]; 31.7% in [5]; 9.39% (active) in [6]. In addition, the growth in assay [7] was 53.9%; in [8], 63.9%; in assay [9] it was 40.6%.
Regarding `Cc1cc(C)nc(/N=C(\N)Nc2ccc(S(=O)(=O)Nc3nc(C)cc(C)n3)cc2)n1`, the growth in [1] was 116%; in [2] it was 102%; in [3], 110%; in assay [4] it was 105%; in assay [5], 106%; in assay [6], 98%. Also, the growth in assay [7] was 102%; in assay [8], 108%; in assay [9], 111%.
In the case of `CC(C)c1ccc(C(=O)Nc2sc3c(c2C(N)=O)CCC(=O)C3=O)cc1`, the growth in [1] was 103%; in [2], 77.4%; in [3] it was 103%; in assay [4], 93.3%; in assay [5] it was 103%; in assay [6], 104%. For the same molecule, the growth in assay [7] was 93.9%; in assay [8], 93.8%; in [9], 96.3%.
In the case of `CN1CCN(c2ccc(C(=O)/C=C/c3ccc(OC(F)F)cc3)cc2)CC1`, the growth was 57.8% in assay [1]; 6.23% (active) in [2]; 84.1% in assay [3]; 41.5% in assay [4]; 81% in assay [5]; 47.4% in assay [6]. Further, the figures for the growth in assay [7], in assay [8] and in assay [9] were -39.8% (active), 68.7% and 31.6%, respectively.
On to `N#Cc1c(NC(=O)c2ccc(C(F)(F)F)cc2)sc2c1CCC(=O)C2`, for which the growth was 23.1% in assay [1]; 7.26% (active) in assay [2]; -54.2% (active) in assay [3]; -84.4% (active) in [4]; -37.6% (active) in [5]; -95.3% (active) in [6]. For the same molecule, the growth in assay [7] is -89.2% (active); in assay [8], -71.1% (active); in assay [9], -78.5% (active).
Turning to `OCCCNc1oc(-c2ccccc2)nc1[P+](c1ccccc1)(c1ccccc1)c1ccccc1`, the growth in [1] is 8.36% (active); in assay [2], 11.1%; in assay [3], -26% (active); in [4] it was -8.13% (active); in assay [5], 6.17% (active); in assay [6], 2.62% (active). The growth was 4.68% (active) in [7], -10.3% (active) in assay [8] and 10.1% in assay [9].
As to `Cc1cc(C)nc(NS(=O)(=O)c2ccc(N/C(N)=N/c3nccc(-c4cccs4)n3)cc2)n1`, the growth is 109% in assay [1]; 89.3% in [2]; 94.2% in assay [3]; 87% in assay [4]; 99.4% in assay [5]; 92.6% in assay [6]. In addition, the growth is 80.4% in [7], 111% in assay [8] and 106% in [9].
For `O=C(CSc1nnc(-c2ccc3nc(-c4ccccc4)[nH]c3c2)o1)Nc1ccc(Br)cc1`, the growth in [1] was 78.2%; in assay [2], 18.4%; in assay [3], 5.76% (active); in assay [4], 52.3%; in assay [5], 87.8%; in [6], 74.3%. Moreover, the figures for the growth in assay [7], in assay [8] and in [9] were 8.7% (active), 98.8% and 52.3%, respectively.
As to `Cc1cc(=O)oc2cc(OCCCCOc3ccc(/C=C/C(=O)Nc4ccc(F)c(Cl)c4)cc3)ccc12`, the growth was 89.1% in assay [1]; 88% in assay [2]; 71% in assay [3]; 97.1% in [4]; 111% in [5]; 101% in [6]. In addition, the figures for the growth in [7], in assay [8] and in assay [9] were 89.3%, 97.8% and 95.9%, respectively.
With `O=c1oc2ccccc2cc1-c1csc(N=Nc2c(O)[nH]c3ccc(Br)cc23)n1`, the growth in [1] was 94.2%; in assay [2] it was 103%; in assay [3] it was 56.3%; in [4] it was 56.5%; in [5] it was 51.2%; in assay [6], 39.5%. In addition, the growth in assay [7] was 35.6%; in assay [8], 105%; in [9], 97.5%.
For the molecule `COc1cc(NC(=O)CSc2nnc(-c3ccc4nc(-c5ccc(Cl)cc5)[nH]c4c3)o2)cc(OC)c1OC`, the growth is 73.8% in [1]; 31.3% in assay [2]; 66.5% in assay [3]; 75.2% in assay [4]; 76.1% in [5]; 48% in assay [6]. Moreover, the growth is 43.7% in assay [7], 94.4% in assay [8] and 69.5% in assay [9].
For `O=C(CNc1nc(-c2ccccc2)cs1)Nc1ccc([N+](=O)[O-])cc1`, the growth in [1] was 45.2%; in assay [2] it was 9.52% (active); in assay [3], -66.6% (active); in assay [4], -13.4% (active); in assay [5], 38.4%; in [6], 26%. Also, the growth in [7] is -28.2% (active); in assay [8], 39.5%; in assay [9], 30.2%.
In the case of `O=C1CCC(N2Cc3cc(CC(=O)Nc4ccc(N5CCCCC5)cc4)ccc3C2=O)C(=O)N1` (configuration not stated), the growth in assay [1] is 94.5%; in assay [2], 77.3%; in assay [3], -25.4% (active); in [4], 7.12% (active); in assay [5], 61.9%; in [6] it was 57.4%. Moreover, the growth in [7] is 65.6%; in assay [8], 102%; in assay [9], 39.4%.
On to `O=C(NO)c1ccc(CN2CCN(c3nc(-c4ccccc4)c4ccccc4n3)CC2)cc1`, for which the growth in assay [1] was 23.1%; in [2], 11.4%; in assay [3], 11.2%; in assay [4], 35%; in assay [5] it was 26.5%; in assay [6] it was -11.7% (active). Further, the growth is -23.8% (active) in assay [7], 43.3% in assay [8] and 5.75% (active) in assay [9].
Consider `Nc1nc(-c2ccccc2)cs1`, for which the growth in [1] is 66.7%; in [2], 28.2%; in assay [3] it was 74.4%; in [4] it was 61.8%; in [5], 48.3%; in [6] it was 37.7%. Moreover, the growth is 53.4% in [7], 81.9% in [8] and 72.2% in assay [9].
Regarding `CN1CCN(Cc2ccc(C(=O)Nc3cccc(Nc4ccc5c(O)cccc5n4)c3)cc2C(F)(F)F)CC1`, the growth in assay [1] is -1.97% (active); in [2], 8.33% (active); in [3], -95.9% (active); in [4] it was -59.5% (active); in assay [5], 2.2% (active); in assay [6] it was -69.3% (active). Moreover, the growth in [7] was -91.5% (active); in [8], -78.7% (active); in [9], -87.3% (active).
